Assay [1] is described as follows: qHTS assay to test for compound auto fluorescence at 535 nm (green) in HEK293 cells (AID 720680).
A short description of assay [2]: qHTS assay to test for compound auto fluorescence at 460 nm (blue) in HEK293 cell free culture (AID 720681). Summed up: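 Blue fluorescence (Ex 405/Em 460 nm, triamterene-equivalent) was read immediately after pin transfer of compound or DMSO into medium (DMEM, 10% FBS) without cells.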
(qHTS replaces the single test concentration by a dilution series.)

Assay [3] in a line: qHTS assay to test for compound auto fluorescence at 535 nm (green) in HEK293 cell free culture (AID 720682). Summed up: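 No cells present: wells hold DMEM supplemented with 10% FBS, into which compound or vehicle is pinned. Green emission is then recorded (485 nm excitation, 535 nm emission) and scaled to fluorescein.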
Assay [4] in a line: qHTS assay to test for compound auto fluorescence at 590 nm (red) in HepG2 cell free culture (AID 720684). Summed up: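 Plate contents were MEM with 10% FBS plus test compound or DMSO, no cells. Fluorescence was recorded with 540 nm excitation and 590 nm emission.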
Assay [5] is described as follows: qHTS assay to test for compound auto fluorescence at 460 nm (blue) in HepG2 cell free culture (AID 720685). Summed up: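 Compound (23 nL) or DMSO pinned into cell-free MEM with 10% FBS; blue fluorescence read at 405/460 nm excitation/emission, expressed as auto-fluorescence equivalency to triamterene.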
The nature of assay [6]: qHTS assay to test for compound auto fluorescence at 535 nm (green) in HepG2 cell free culture (AID 720686).
Assay [7] can be described thus: qHTS assay to test for compound auto fluorescence at 460 nm (blue) in HepG2 cells (AID 720687). Summed up: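 Blue-channel autofluorescence (Ex/Em 405/460 nm, triamterene-equivalent) was measured after 1 hr compound exposure at 37 C, 5% CO2. Cells were HepG2, plated overnight at 37 C in MEM plus 10% FBS.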
The nature of assay [8]: qHTS assay to identify small molecule antagonists of the glucocorticoid receptor (GR) signaling pathway - cell viability counter screen (AID 720693). Note: nearly all actives have a fitted effect of over 55% in size.
Assay [9] can be described thus: qHTS assay to identify small molecule antagonists of the androgen receptor (AR) signaling pathway - cell viability counter screen (AID 743033; note: nearly all actives have a fitted effect of over 45% in size).
Assay [10] can be described thus: qHTS assay to identify small molecule antagonists of the androgen receptor (AR) signaling pathway using the MDA cell line - cell viability counter screen (AID 743041; note: nearly all actives have a fitted effect of over 45% in size). Summed up:
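R1881-driven MDA-kb2 AR-luc cells, 3,000/well, were dosed with library compounds for 16 h; cell health came from CellTiter-Fluor fluorescence in the reporter wells.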

A short description of assay [11]: qHTS assay for identifying genotoxic compounds that show differential cytotoxicity against isogenic chicken DT40 cell lines with known DNA damage response pathways - Rev3 mutant cell line (AID 743014). Note: nearly all actives have a fitted effect of over 55% in size. Note: potency is the fitted concentration of half-maximal effect.
Assay [12] in a line: qHTS assay for identifying genotoxic compounds that show differential cytotoxicity against isogenic chicken DT40 cell lines with known DNA damage response pathways - Rad54/Ku70 mutant cell line (AID 743015). Note: nearly all actives have a fitted effect of over 60% in size.
Assay [13] concerns the target Glucocorticoid receptor (Homo sapiens) (UniProt P04150). The assay is described as follows: qHTS assay to identify small molecule antagonists of the glucocorticoid receptor (GR) signaling pathway (AID 720692; active = well fitted inhibition curve with a large enough effect in the signal ratio in the repeat runs, not every such curve was filed as active; the % refers to the signal ratio). Summed up: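 Inhibition of glucocorticoid signalling is measured in HeLa cells with a GRE-controlled beta-lactamase reporter; cells are co-treated with compound and 5 nM dexamethasone (final) for 18 h before FRET substrate readout.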

A short description of assay [14]: qHTS assay for identifying genotoxic compounds that show differential cytotoxicity against isogenic chicken DT40 cell lines with known DNA damage response pathways - wild type cell line (AID 743012). Note: nearly all actives have a fitted effect of over 60% in size. Summed up:
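First, wild type DT40 cells were plated at 300 per well and equilibrated about 0.5 h at 37 C/5% CO2. Next, compounds in DMSO were added and exposure lasted 40 h. Finally, CellTiter-Glo was added for 30 min at room temperature and luminescence recorded.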

In assay [15] the target is Androgen receptor (Homo sapiens) (UniProt P10275). The assay is described as follows: qHTS assay to identify small molecule antagonists of the androgen receptor (AR) signaling pathway (AID 743035; active = well fitted inhibition curve with a large enough effect in the signal ratio in the repeat runs, not every such curve was filed as active; the % refers to the signal ratio). Summed up:
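Beta-lactamase FRET read (2 h RT incubation with LiveBLAzer B/G) following 16 h of compound plus R1881 treatment of AR-UAS-bla HEK293 cells, which had been pre-incubated 4 h at 37C.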

Assay [16] has the same target. The assay is described as follows: qHTS assay to identify small molecule agonists of the androgen receptor (AR) signaling pathway (AID 743036; active = well fitted activation curve with a large enough effect in the signal ratio in the repeat runs, with a control signal flat, not every such curve was filed as active; the % refers to the signal ratio). Summed up:
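Quantitative HTS of the Tox21 10K library in HEK293 cells bearing a stably integrated UAS-controlled beta-lactamase reporter. Compound exposure lasted 16 h at 37C. Reporter activity was detected by FRET substrate fluorescence after 2 h at room temperature.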

Assay [17] shares this target. The assay is described as follows: qHTS assay to identify small molecule agonists of the androgen receptor (AR) signaling pathway using the MDA cell line (AID 743040; note: nearly all actives have a fitted effect of over 20% in size). Summed up: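 After a 5 h incubation at 37C and 0% CO2, MDA-kb2 reporter cells were dosed with compounds in DMSO and kept 16 h under the same conditions. Luciferase activity was then read as luminescence with ONE-Glo.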

Assay [18] shares this target. The assay is described as follows: qHTS assay to identify small molecule antagonists of the androgen receptor (AR) signaling pathway using the MDA cell line (AID 743042; note: nearly all actives have a fitted effect of over 55% in size). Summed up: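 Antagonist mode: compounds plus R1881 agonist added to MDA-kb2 AR-luc cells, incubated 16 h at 37C. Luciferase reporter luminescence quantified, with multiplexed CellTiter-Fluor readout for cell viability.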

A short description of assay [19]: qHTS assay to test for compound auto fluorescence at 590 nm (red) in HEK293 cell free culture (AID 720683). Summed up: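 Red-channel autofluorescence of compounds in culture medium (DMEM, 10% FBS), no cells, measured at 540/590 nm. Rose Bengal sodium is the reference fluorophore for equivalence.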
Assay [20] concerns the target Glucocorticoid receptor (Homo sapiens) (UniProt P04150). The assay is described as follows: qHTS assay to identify small molecule agonists of the glucocorticoid receptor (GR) signaling pathway (AID 720691; active = well fitted activation curve with a large enough effect in the signal ratio in the repeat runs, not every such curve was filed as active; the % refers to the signal ratio). Summed up:
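qHTS in GR-bla HeLa cells: 4 h settling at 37 C/5% CO2, 18 h compound incubation at 37 C, 2 h LiveBLAzer B/G FRET substrate at room temperature, fluorescence intensity measured.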

Values without a mark were called inactive. Inconclusive results are not listed. Active and inactive are the calls of the source. Unless noted, calls come from the whole dose curve; as a rule, active = well fitted curve in the direction sought with a large enough effect in the repeat runs; inconclusive = weak or mixed curves; inactive = no such curve, though single readings can be large; an effect the other way counts as inactive or inconclusive.
% is set by controls: 0 for no effect and ±100 for the full control effect.

Sequence of Glucocorticoid receptor (Homo sapiens) (P04150 whole entry, looked up): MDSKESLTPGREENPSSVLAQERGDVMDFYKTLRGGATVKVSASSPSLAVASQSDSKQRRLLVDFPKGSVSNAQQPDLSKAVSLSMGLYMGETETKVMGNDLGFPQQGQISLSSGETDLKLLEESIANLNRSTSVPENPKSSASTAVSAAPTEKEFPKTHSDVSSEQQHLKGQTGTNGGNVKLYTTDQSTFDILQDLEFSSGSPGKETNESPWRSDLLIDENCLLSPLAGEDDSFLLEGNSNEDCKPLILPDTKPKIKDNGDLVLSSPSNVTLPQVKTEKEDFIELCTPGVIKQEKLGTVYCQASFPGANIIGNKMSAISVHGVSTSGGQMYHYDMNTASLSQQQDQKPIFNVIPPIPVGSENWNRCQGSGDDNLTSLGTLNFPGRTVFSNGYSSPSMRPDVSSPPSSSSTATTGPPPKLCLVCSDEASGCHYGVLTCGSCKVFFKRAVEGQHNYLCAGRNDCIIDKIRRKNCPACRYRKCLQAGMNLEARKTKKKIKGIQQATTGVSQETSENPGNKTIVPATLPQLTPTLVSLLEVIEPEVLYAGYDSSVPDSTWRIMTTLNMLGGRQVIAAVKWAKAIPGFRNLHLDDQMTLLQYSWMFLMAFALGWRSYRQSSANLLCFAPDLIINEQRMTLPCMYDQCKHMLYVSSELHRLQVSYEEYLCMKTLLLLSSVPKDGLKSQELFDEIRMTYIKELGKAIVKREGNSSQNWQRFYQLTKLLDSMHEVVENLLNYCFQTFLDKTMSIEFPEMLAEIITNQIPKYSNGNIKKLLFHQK
Sequence of Androgen receptor (Homo sapiens) (P10275 whole entry, looked up): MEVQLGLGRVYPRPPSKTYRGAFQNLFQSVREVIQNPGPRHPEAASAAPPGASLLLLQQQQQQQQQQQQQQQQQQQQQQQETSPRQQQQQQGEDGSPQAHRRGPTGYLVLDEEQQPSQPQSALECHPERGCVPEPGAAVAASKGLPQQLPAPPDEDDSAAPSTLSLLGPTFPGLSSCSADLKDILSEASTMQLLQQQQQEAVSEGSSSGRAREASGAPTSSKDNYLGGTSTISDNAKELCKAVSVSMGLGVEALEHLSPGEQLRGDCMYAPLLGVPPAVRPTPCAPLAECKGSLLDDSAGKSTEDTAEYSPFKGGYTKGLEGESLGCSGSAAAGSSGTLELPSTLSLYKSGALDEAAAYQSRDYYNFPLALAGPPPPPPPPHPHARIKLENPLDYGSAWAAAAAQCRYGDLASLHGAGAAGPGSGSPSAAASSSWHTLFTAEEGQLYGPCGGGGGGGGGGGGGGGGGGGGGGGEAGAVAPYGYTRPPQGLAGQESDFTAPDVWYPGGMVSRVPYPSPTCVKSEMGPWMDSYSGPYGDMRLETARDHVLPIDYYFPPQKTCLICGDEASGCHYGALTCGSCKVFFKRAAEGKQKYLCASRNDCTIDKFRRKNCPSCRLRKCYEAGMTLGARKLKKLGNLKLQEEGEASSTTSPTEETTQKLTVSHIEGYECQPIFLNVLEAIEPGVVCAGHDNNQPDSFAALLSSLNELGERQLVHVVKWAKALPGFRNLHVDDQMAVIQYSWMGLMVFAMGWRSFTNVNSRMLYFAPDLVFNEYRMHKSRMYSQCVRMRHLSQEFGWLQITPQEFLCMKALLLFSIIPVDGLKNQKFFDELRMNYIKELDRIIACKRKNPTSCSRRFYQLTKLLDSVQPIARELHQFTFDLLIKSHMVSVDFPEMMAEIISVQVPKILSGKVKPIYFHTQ

On to `CC(C)(C)c1cc(CCC(=O)NN)cc(C(C)(C)C)c1O`, for which the call in assay [1], in assay [2], in assay [3], in [4], in assay [5] and in assay [6] was inactive. Besides, the call in assay [7] and in assay [8] was inactive. Also, the Potency result in assay [9] and in assay [10] was “inactive” in each case.

In the case of `CCCC/C=C\CCCCCCCCCC=O`, the result in [1], in assay [2], in assay [3], in assay [4], in assay [5] and in assay [6] was inactive. For the same molecule, the call in assay [7] and in assay [8] was inactive. The Potency entry in [11], in [12], in assay [9] and in assay [10] was “inactive” throughout.

For `CC(=O)OC(C)OC(=O)C(C)c1ccc(-c2ccccc2)c(F)c1` (stereo not drawn), the outcome in [1], in [2], in [3], in [4], in assay [5] and in assay [6] was inactive. The outcome in assay [7], in assay [13], in assay [8], in [16] and in assay [17] was inactive. The Potency result in [14], in assay [11], in [12], in assay [9], in assay [15] and in assay [10] was “inactive” throughout. Further, the Potency result in [18] was “inactive”.

With `Nc1ccc2cc(S(=O)(=O)O)cc(O)c2c1`, the call in [1], in assay [2], in [3], in assay [19], in assay [4] and in assay [6] was inactive. The molecule was classed as inactive in assay [16] and in assay [17]. Further, the Potency entry in assay [14], in [11], in assay [12], in assay [9], in assay [15] and in [10] was “inactive” in each case. In addition, the Potency result in assay [18] was “inactive”.

In the case of `Cc1cc(C(C)(C)C)c(O)c(C)c1CC1=NCCN1`, the molecule was classed as inactive in assay [1], in [2], in assay [3], in assay [4], in assay [5] and in [6]. Further, the result in assay [7], in assay [13], in [8], in assay [16] and in [17] was inactive. The Potency result in [20], in assay [11], in [15], in [10] and in [18] was “inactive” each time.

In the case of `CCCCNC1CC(C)(C)NC(C)(C)C1`, the call in [1], in [2], in assay [3], in assay [4], in [5] and in assay [6] was inactive. Also, the result in [7], in [13] and in [8] was inactive. Besides, the Potency result in [14] and in assay [9] was “inactive” throughout. Moreover, the Potency in [11] was 48.6 µM (active).

On to `CC(=C(CCOC(=O)C(C)C)SSC(CCOC(=O)C(C)C)=C(C)N(C=O)Cc1cnc(C)nc1N)N(C=O)Cc1cnc(C)nc1N`, for which the result in assay [1], in assay [2], in assay [3], in assay [4], in [5] and in assay [6] was inactive. Also, the molecule was called inactive in assay [7] and in assay [13]. For the same molecule, the Potency result in assay [20], in assay [14], in assay [12], in [9] and in [10] was “inactive” throughout.

Turning to `Cc1ccc(C=O)cc1C`, the result in [1], in [2], in [3], in assay [4], in assay [5] and in assay [6] was inactive. The molecule was called inactive in [7], in assay [13] and in assay [8]. Besides, the Potency entry in [20], in assay [14], in [11], in assay [12] and in [9] was “inactive” throughout.

`CCOc1cc(NC(C)=O)ccc1C(=O)OC`: the molecule was classed as inactive in assay [1], in assay [2], in assay [3], in assay [4], in [5] and in assay [6]. In addition, the molecule was classed as inactive in assay [7], in assay [13] and in assay [8]. Moreover, the Potency entry in [20], in [14], in assay [11], in assay [9] and in [10] was “inactive” in each case.

In the case of `C[C@@H]1O[C@@H](O[C@@H]2[C@@H](O)[C@H](OCCc3ccc(O)c(O)c3)O[C@H](CO[C@@H]3O[C@H](CO)[C@@H](O)[C@H](O)[C@H]3O)[C@H]2OC(=O)/C=C/c2ccc(O)c(O)c2)[C@H](O)[C@H](O)[C@H]1O`, the call in assay [1], in assay [2], in assay [3], in assay [4], in assay [5] and in assay [6] was inactive. Also, the call in assay [7] and in [8] was inactive. Also, the Potency entry in assay [20], in [9] and in assay [10] was “inactive” in each case.

Turning to `CCN(CC)CC(=O)Nc1c(C)cccc1C`, the call in assay [1], in assay [2], in assay [3], in assay [4], in assay [5] and in [6] was inactive. Moreover, the molecule was classed as inactive in assay [7], in assay [13], in assay [16] and in assay [17]. The Potency entry in [20], in [12], in assay [10] and in assay [18] was “inactive” each time.

With `O=S(O)(O)=S`, the fluorescence, % of fluorescein in [1] was -0.0177% [at 3.72 µM]. The fluorescence, % of fluorescent control in assay [2] is -0.0004% [at 3.72 µM]; in assay [5], -0.093% [at 3.72 µM]; in assay [7], -0.0508% [at 3.72 µM]. In addition, in assay [3], the activity change was -0.0159% [at 3.72 µM]. The fluorescence, % of Rose Bengal in [4] is -0.0109% [at 3.72 µM]. The fluorescence, % of fluorescein control in assay [6] was 0.0353% [at 3.72 µM]. For the same molecule, the activity change, negative = cytotoxicity was -4.81% [at 8.52 µM] in assay [14], -5.32% [at 8.55 µM] in assay [12] and 3.7% [at 7.04 µM] in assay [9]. The activity, negative = cytotoxicity in assay [11] is 5.56% [at 8.53 µM]. Also, the viability change, negative = cytotoxic in [10] is -5.99% [at 8.47 µM].

As to `CCCCCCCCCC(C)=O`, the molecule was called inactive in [1], in assay [2], in [3], in [4], in assay [5] and in [6]. Further, the call in assay [7], in assay [13], in assay [8], in assay [16] and in assay [17] was inactive. Further, the Potency entry in [20], in assay [14], in assay [11], in assay [12], in [9] and in assay [15] was “inactive” throughout. In addition, the Potency result in [10] and in [18] was “inactive” throughout.

For the molecule `CCOCCOCCOCC`, the molecule was classed as inactive in assay [1], in assay [2], in assay [3], in [4], in [5] and in assay [6]. Besides, the result in assay [7], in assay [13] and in [8] was inactive. The Potency result in assay [20], in [14], in assay [11], in [9] and in assay [10] was “inactive” in each case.

Consider `CCCCCCCC/C=C\CCCCCCCC(=O)OCCCC`, for which the fluorescence, % of fluorescein in assay [1] was 0.0126% [at 18.6 µM]. The fluorescence, % of fluorescent control was -0.0858% [at 18.6 µM] in assay [2], -0.0292% [at 18.6 µM] in assay [5] and -0.0041% [at 18.6 µM] in assay [7]. In assay [3], the activity change is -0.0648% [at 18.6 µM]. The fluorescence, % of Rose Bengal in assay [4] was 0.134% [at 18.6 µM]. In addition, the fluorescence, % of fluorescein control in assay [6] is -0.0278% [at 18.6 µM]. Moreover, the Potency result in assay [20], in assay [14], in assay [11], in assay [9] and in assay [10] was “inactive” each time. The result in [13] and in [8] was inactive.

(Values after PubChem BioAssay (Tox21).)
